Most compounds without a hit are left out; they make up all but 11% or so of the library.
L3MBTL1 block: L3MBTL1 (human) inhibition | 230,000 tested, 0.66% active | Potency, µM (top dose mostly 57.1 µM), usual class: inhibitors | Q9Y468 | AlphaScreen L3MBTL1–H3K9me1 peptide binding; also: nearly all actives have a fitted effect of over 60% in size
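Displacement of a biotinylated histone H3(1-15) peptide monomethylated at Lys9 (75 nM) from L3MBTL1 (50 nM) was measured by AlphaScreen after a 30 min room-temperature compound incubation; cefsulodin titration served as intraplate control.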
BAZ2B inh: blocks human BAZ2B. Q9UIF8. AlphaScreen BAZ2B-H3K14Ac peptide displacement. Potency, µM (titrated, usually from 114 µM), usual class: inhibitors. 360,000 tested, 4.4% active. AID 504333; also: nearly all actives have a fitted effect of over 60% in size
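BAZ2B 50 nM plus b-H3(5-23)K14Ac 50 nM, PBS pH 7.4/0.01% Tween-20, 30 min RT; compound added (max 110 uM), 30 min RT; streptavidin donor/Ni-chelate acceptor beads 10 ug/mL final, 20 min dark; AlphaScreen read.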
HP1b binding inh: blocks HP1-beta chromodomain binding to methylated histone tails; P83916; AlphaScreen HP1-beta / biotin-H3K9me3 peptide binding; Potency, µM (highest dose often 114 µM), actives largely listed as inhibitors; 390,000 tested, 0.56% active; AID 540317; also: nearly all actives have a fitted effect of over 70% in size
Target sequence (P83916 whole entry, looked up): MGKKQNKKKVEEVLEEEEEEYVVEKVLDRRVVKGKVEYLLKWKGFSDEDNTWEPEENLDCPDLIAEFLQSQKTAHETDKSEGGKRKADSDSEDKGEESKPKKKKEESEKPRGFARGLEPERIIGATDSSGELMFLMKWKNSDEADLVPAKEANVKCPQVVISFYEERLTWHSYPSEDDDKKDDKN
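Compound inhibition of the preformed complex between 50 nM HP1-beta and 50 nM biotinylated H3K9me3 peptide was read by AlphaScreen. Buffer was PBS pH 7.4 with 0.01% Tween-20. Incubations ran 30 min at room temperature, with 10 ug/mL donor/acceptor beads.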
G9a block: inhibitors of human histone lysine methyltransferase G9a; Q96KQ7; G9a H3K9 monomethylation, AlphaScreen, 2 h; Potency, µM (highest dose often 102 µM), hits mostly inhibitors; 350,000 tested, 8.8% active; AID 504332; also: nearly all actives have a fitted effect of over 75% in size
Target sequence (Q96KQ7 913-1193 limits assumed): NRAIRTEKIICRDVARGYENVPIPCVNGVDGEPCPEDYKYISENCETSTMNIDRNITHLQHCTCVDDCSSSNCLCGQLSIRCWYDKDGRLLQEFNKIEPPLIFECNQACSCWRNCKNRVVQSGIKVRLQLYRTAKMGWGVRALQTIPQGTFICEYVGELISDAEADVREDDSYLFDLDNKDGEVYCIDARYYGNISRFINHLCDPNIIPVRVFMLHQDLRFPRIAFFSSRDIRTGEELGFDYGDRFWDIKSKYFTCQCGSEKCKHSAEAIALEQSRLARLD
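Step 1: enzyme (final 20 nM) with compound, 15 min RT. Step 2: substrate peptide 500 nM and SAM 20 uM, 2 h RT. Step 3: anti-H3K9me1 antibody and AlphaScreen beads, 10 min, then plate read.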
JMJD2A Tudor: inhibitors of human JMJD2A Tudor domain | O75164 | AlphaScreen JMJD2A-Tudor / H3K4me3 peptide binding | Potency, µM (highest dose often 114 µM), usual class: inhibitors | 390,000 tested, 4.4% active | AID 504339; also: nearly all actives have a fitted effect of over 50% in size
Each line names hits and unclear results; the compound was inactive in the other large screens; ! = not active in a repeat. Calls follow the shape of the dose curve; as a rule, active = well fitted inhibition curve with a large enough effect; inconclusive = small, poorly fitted or top-dose-only effect; inactive = no such curve, though single readings can be large or run the other way.

CC(C(=O)O)n1c2ccccc2c2cnn(C)c(=O)c21 (centres undefined)	G9a block 45µM (no result: L3MBTL1 block)
CC(OC(=O)C1=Cc2ccccc2OC1)C(=O)NCC1CCCO1 (centres undefined)	HP1b binding inh inconclusive, JMJD2A Tudor 22µM (no result: L3MBTL1 block, BAZ2B inh, G9a block)
O=C(CC1N=C2c3ccccc3N=C(SCC(=O)Nc3cccc(C(F)(F)F)c3)N2C1=O)NCc1cccs1 (centres undefined)	none (no result: L3MBTL1 block)
O=C(Cn1cc(SCc2ccc(C(F)(F)F)cc2)c2ccccc21)N1CCCC1	none (no result: L3MBTL1 block)
CCCCOc1ccc(C(=O)NCCc2csc(-c3cccc(F)c3)n2)cc1	none (no result: L3MBTL1 block)
CC(NC(=O)COc1ccc(-c2nnco2)cc1)c1ccc(Cl)cc1Cl (centres undefined)	G9a block 44.7µM
CN(C)c1cccc(C(=O)NC2CCCCCC2)c1	G9a block 8.9µM, JMJD2A Tudor inconclusive
Cn1c(SCC(=O)Nc2ccc3[nH]c(=O)[nH]c3c2)nnc1-c1ccc(F)cc1	G9a block inconclusive (no result: L3MBTL1 block)
CC1CCCC/C1=N/Nc1ccc([N+](=O)[O-])cc1[N+](=O)[O-] (centres undefined)	BAZ2B inh inconclusive, G9a block 35.5µM, JMJD2A Tudor 50.1µM (no result: L3MBTL1 block)
CCCCSc1ncnc2c1ncn2C1CCCCO1 (centres undefined)	none (no result: L3MBTL1 block, BAZ2B inh, G9a block)
COc1ccc(N2C(=O)CC(N3CCN(C(=O)c4ccco4)CC3)C2=O)cc1 (centres undefined)	G9a block 56.2µM
Cc1c(C)n(Cc2ccccc2)c2ccc(C(=O)N3CCN(c4ccccc4F)CC3)cc12	BAZ2B inh inconclusive, G9a block inconclusive, JMJD2A Tudor inconclusive (no result: L3MBTL1 block)
COc1cccc2cc(C(=O)C3=C(O)C(=O)N(CCN4CCOCC4)C3c3ccc(C(C)(C)C)cc3)oc12 (centres undefined)	G9a block 32µM, JMJD2A Tudor 56µM (no result: L3MBTL1 block)
Cc1ccc(/C=N/Nc2cccc(C(=O)O)c2)s1	G9a block inconclusive, JMJD2A Tudor inconclusive
CCC(C)NCCOCCOc1ccc(Cl)c2ccccc12 (centres undefined)	BAZ2B inh inconclusive, G9a block 13µM
O=C(COC(=O)c1ccc(O)cc1)Nc1ncc(Cl)cc1Cl	L3MBTL1 block inconclusive, BAZ2B inh 79.4µM, G9a block inconclusive
O=C(O)CN1C(=O)SC(Nc2ccccc2C(=O)O)C1=O (centres undefined)	BAZ2B inh inconclusive, G9a block 40µM, JMJD2A Tudor inconclusive (no result: L3MBTL1 block)
Cc1ccc(NC(=S)N2CCOCC2)cc1	none
Brc1csc(CN2CCc3nc(Nc4ccccc4)ncc3C2)c1	BAZ2B inh inconclusive (no result: L3MBTL1 block)
NS(=O)(=O)c1ccc(NC(=O)CSc2nnc3n2CCCCC3)cc1	none (no result: BAZ2B inh, G9a block)
COc1ccccc1C(=O)Nc1cccc(C(=O)OCc2cc(=O)n3ccsc3n2)c1	none (no result: L3MBTL1 block)
C[n+]1cc(C(O)(c2ccccc2)c2ccccc2)n2ccccc21	none (no result: L3MBTL1 block, BAZ2B inh, HP1b binding inh, G9a block)
CC1CC(C)(C)N(C(=O)CN2CCN(C)CC2)c2ccccc21 (centres undefined)	BAZ2B inh 25.1µM, HP1b binding inh inconclusive, JMJD2A Tudor 20µM (no result: G9a block)
O=C1ON=C(c2ccc(Cl)cc2)/C1=C/c1ccc(O)cc1	BAZ2B inh inconclusive, G9a block 50µM (no result: L3MBTL1 block)
CCC(CC)N1CCN(S(=O)(=O)c2ccc(OC)cc2)CC1	BAZ2B inh 50µM, HP1b binding inh inconclusive, G9a block 3.5µM, JMJD2A Tudor 1.6µM
COc1ccc(C(=O)NCC(c2cccnc2)N2CCc3ccccc32)cc1OC (centres undefined)	none (no result: L3MBTL1 block)
COc1cccc(NC(=O)CN(C)C(C)C(=O)N2CCCCC2)c1 (centres undefined)	HP1b binding inh inconclusive, JMJD2A Tudor 0.32µM (no result: BAZ2B inh, G9a block)
O=C(CSc1nnc(-c2ccncc2)o1)c1cccc([N+](=O)[O-])c1	none
Cc1ccc(C(=O)OCC(=O)Nc2sc3c(c2C#N)CCCC3)cc1NC(=O)c1ccco1	G9a block 22µM (no result: L3MBTL1 block)
COc1ccc(C(=O)C(c2ccccc2)N2CCOCC2)cc1 (centres undefined)	BAZ2B inh inconclusive, G9a block 50.1µM
CCN1CCN(c2ccc(S(=O)(=O)N3CCCCC3)cc2NC(=O)c2cc3ccccc3o2)CC1	L3MBTL1 block inconclusive, G9a block 35µM, JMJD2A Tudor inconclusive
Cc1cc(C(=O)CN2CCC(C)CC2)c(C)n1-c1ccccc1F	G9a block 50.1µM
CCOC(=O)C1CCCN(Cc2ccc(OCC)cc2)C1 (centres undefined)	BAZ2B inh inconclusive, HP1b binding inh inconclusive, G9a block 8.9µM, JMJD2A Tudor 20µM (no result: L3MBTL1 block)
COc1ccc(Br)cc1Cn1nnc(C(=O)Nc2ccc(C)cc2C)c1N	none (no result: L3MBTL1 block)
C[N+](C)(C)CCOP(=O)(O)OP(=O)([O-])OC[C@H]1O[C@@H](n2ccc(N)nc2=O)[C@H](O)[C@@H]1O	G9a block 10µM!
CCCCn1nc(C(=O)N(C)CC(=O)Nc2cccc(F)c2)c2ccccc2c1=O	G9a block 35.5µM
CCCCc1noc(-c2c(-c3ccccc3Cl)noc2C)n1	none (no result: L3MBTL1 block)
CC(C)(/C=N/O)/[N+]([O-])=C/C=[N+](\[O-])C(C)(C)/C=N/O	BAZ2B inh inconclusive
CN(C)C(CNC(=O)c1ccc(Br)cc1)c1ccco1 (centres undefined)	none (no result: L3MBTL1 block)
CCOc1cc(CNCCc2ccccc2)ccc1OCC(=O)NC(C)(C)C	HP1b binding inh inconclusive, JMJD2A Tudor inconclusive
CCS(=O)(=O)n1nc(-c2ccc(C)cc2)nc1N	none
N=c1nc(SCCC(=O)O)ss1	G9a block 11µM
Cc1ccc(Nc2nc(COC(=O)COc3ccc(C=O)cc3)cs2)cc1	JMJD2A Tudor inconclusive
COc1ccc(-c2csc(Nc3cccc(C)n3)n2)cc1C	G9a block 50µM (no result: L3MBTL1 block)
O=C(NCCCN1CCCCC1)c1ccc2c(c1)NC(=O)c1ccccc1S2	G9a block 50.1µM (no result: L3MBTL1 block)
CCC(C)C(=O)Nc1nc(-c2ccc3c(c2)NC(=O)CO3)cs1 (centres undefined)	HP1b binding inh inconclusive, G9a block inconclusive
CC(C)NC1=C(Cl)C(=O)c2ccccc2C1=O	BAZ2B inh 25µM, HP1b binding inh 16µM, G9a block 20µM, JMJD2A Tudor 40µM (no result: L3MBTL1 block)
CCOc1ccccc1NC(=O)CSc1nc(N)c(C#N)cc1C#N	G9a block inconclusive
COc1cccc(/C=N/NC(=O)c2c(-c3ccccc3)noc2C)c1OC	none (no result: L3MBTL1 block, BAZ2B inh, G9a block)
CCOc1ccc(C(=O)NCC(C)NC(=O)c2ccc(OCC)cc2)cc1 (centres undefined)	BAZ2B inh inconclusive, JMJD2A Tudor inconclusive (no result: G9a block)
CC(C)Oc1ccc(CNC(=O)C2=Cc3ccccc3OC2)cc1	none (no result: L3MBTL1 block)
Cc1nc2c(c(C)c1CCC(=O)Nc1cccc(C(F)(F)F)c1)c(=O)n(C)c(=O)n2C	none (no result: L3MBTL1 block)

Bioassay records: PubChem BioAssay, National Center for Advancing Translational Sciences (NCATS)
